PAFAH1B2 FP inh: blocks human PAF acetylhydrolase 1b catalytic subunit 2; P68402; recombinant PAFAH1B2, FP-rhodamine activity probe, fluorescence polarization; inhibition, % at 3.39 µM; actives 1.2% (n = 340,000); AID 492953;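 active = inhibition above the mean of all tested compounds plus 3 SD, cut at about 24% in these data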;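 note: 0% = enzyme with DMSO and 100% = wells lacking PAFAH1B2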
Target sequence (P68402 whole entry, looked up): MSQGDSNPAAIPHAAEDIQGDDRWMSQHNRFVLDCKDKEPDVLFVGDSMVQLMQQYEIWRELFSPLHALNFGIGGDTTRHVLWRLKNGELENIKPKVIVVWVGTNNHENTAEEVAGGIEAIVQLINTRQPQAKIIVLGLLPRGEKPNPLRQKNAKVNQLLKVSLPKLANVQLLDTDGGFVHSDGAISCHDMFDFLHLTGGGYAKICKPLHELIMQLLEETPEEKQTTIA
PP1 inh: blocks human PP1-alpha phosphatase, a PP5 counter-screen | P62136 | purified PP1alpha, OMFP fluorescence | inhibition, % at 6.7 µM | actives 0.9% (n = 320,000);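 active = inhibition above the mean inhibition of all tested compounds plus 3 SD, computed separately for each screening campaign, cut at about 15% in these data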
Target sequence (P62136 whole entry, looked up): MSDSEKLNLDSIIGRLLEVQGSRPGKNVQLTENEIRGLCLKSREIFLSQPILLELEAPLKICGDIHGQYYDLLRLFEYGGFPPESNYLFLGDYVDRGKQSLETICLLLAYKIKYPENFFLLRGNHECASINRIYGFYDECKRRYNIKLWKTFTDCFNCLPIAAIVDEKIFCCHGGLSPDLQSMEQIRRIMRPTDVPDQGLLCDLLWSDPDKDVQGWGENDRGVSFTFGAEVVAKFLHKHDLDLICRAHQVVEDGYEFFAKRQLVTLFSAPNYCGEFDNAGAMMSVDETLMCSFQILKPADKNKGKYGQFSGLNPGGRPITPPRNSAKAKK
PP5 primary: inhibitors of human protein phosphatase 5 (PP5) | purified PP5c, OMFP substrate fluorescence | AID 1987 | actives 0.18% (n = 320,000) | P53041 | inhibition, % at 6.7 µM;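 active = inhibition above the campaign's mean inhibition across all tested compounds plus 3 SD, cut at about 9.5% in these data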;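 note: 0% = DMSO only and 100% = 100 µM cantharidin control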
pPAFAH FP inh: pPAFAH (human) enzyme inhibition | actives 1.5% (n = 330,000) | Q13093 | recombinant pPAFAH, FP-rhodamine probe fluorescence polarization | AID 463082 | inhibition, % at 3.39 µM;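 active = inhibition above the mean inhibition across the screen plus 3 SD, cut at about 25% in these data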;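 note: inhibitors block binding of the rhodamine activity-based probe so polarization drops; 0% = enzyme with DMSO and 100% = wells lacking pPAFAH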
PAFAH2 inh: inhibitors of human PAFAH2; actives 0.99% (n = 340,000); inhibition, % at 3.39 µM; AID 492956; Q99487; recombinant PAFAH2, FP-rhodamine activity probe, fluorescence polarization;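 active = inhibition above the mean over all tested compounds plus 3 SD, cut at about 30% in these data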;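 note: inhibitors block probe labeling of enzyme so polarization drops; 0% = enzyme with DMSO and 100% = wells lacking PAFAH2 protein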
PAFAH1B3 FP inh: inhibitors of human PAFAH1B3; Q15102; recombinant PAFAH1B3, FP-rhodamine probe, fluorescence polarization; inhibition, % at 3.39 µM; actives 0.28% (n = 340,000);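 active = inhibition above the screen-wide average of all tested compounds plus 3 SD, cut at about 25% in these data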;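 note: 0% = enzyme with DMSO only and 100% = wells lacking PAFAH1B3 protein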
* marks the source's active call; other numbers are inactive results; ! = a repeat was not active. A selection: hits, their analogues and other compounds. The true share with any hit is near 3.4%.

For COC(=O)c1c(C)[nH]c(C(=O)OC(C)C(=O)N(C)C2CCCCC2)c1C (configuration not stated) the results were PAFAH1B2 FP inh 3, PP1 inh -2, PP5 primary 0, pPAFAH FP inh 26*, PAFAH2 inh 2 and PAFAH1B3 FP inh 6.
COc1cc(/C=N/Nc2ccc(S(N)(=O)=O)cc2[N+](=O)[O-])cc(OC)c1O was read as PAFAH1B2 FP inh 0, PP1 inh 2, PP5 primary 2, pPAFAH FP inh 12, PAFAH2 inh 6 and PAFAH1B3 FP inh 10.
O=C(NNC(=O)c1cc2ccccc2cc1O)Nc1ccc(Br)cc1 was read as PAFAH1B2 FP inh 3, PP1 inh 6, PP5 primary 1, pPAFAH FP inh 26*, PAFAH2 inh -10 and PAFAH1B3 FP inh 11.
For COC(=O)c1ccc(/C=C/C(=O)OCC(=O)Nc2ncc(Cl)cc2Cl)cc1 the results were PAFAH1B2 FP inh 6, PP1 inh -1, PP5 primary 3, pPAFAH FP inh -3, PAFAH2 inh 29 and PAFAH1B3 FP inh 4.
For O=C(O)CCc1ccc(-c2ccc(F)cc2)n1Cc1ccco1 the results were PAFAH1B2 FP inh 29*, PP1 inh -4, PP5 primary 2, pPAFAH FP inh 12, PAFAH2 inh 7 and PAFAH1B3 FP inh -1.
For COC(=O)c1ccccc1NC(=O)COC(=O)CO/N=C(\C)c1ccc2c(c1)OCO2 the results were PAFAH1B2 FP inh 1, PP1 inh -2, PP5 primary 1, pPAFAH FP inh 4, PAFAH2 inh 5 and PAFAH1B3 FP inh 3.
CC1CCN(S(=O)(=O)c2ccc(N/N=C(/C#N)C(N)=O)cc2)CC1 was read as PAFAH1B2 FP inh 40*, PP1 inh 0, PP5 primary -1, pPAFAH FP inh 3, PAFAH2 inh 8 and PAFAH1B3 FP inh 3.
`Cc1ccc(C)c(S(=O)(=O)N2CCCOC2CNC(=O)C(=O)NCc2ccccn2)c1` (configuration not stated) gave PAFAH1B2 FP inh -6, PP1 inh -8, PP5 primary 2, pPAFAH FP inh 1, PAFAH2 inh -8 and PAFAH1B3 FP inh 2.
`Cc1cc(C(=O)OCC(N)=O)c(C)n1-c1ccccc1` gave PAFAH1B2 FP inh 0, PP1 inh 5, PP5 primary 1, pPAFAH FP inh -3, PAFAH2 inh -18 and PAFAH1B3 FP inh 9.
`CSc1nc2c(cnn2-c2ccccc2)c(=O)n1N` gave PAFAH1B2 FP inh -3, PP1 inh -3, PP5 primary 0, pPAFAH FP inh 5, PAFAH2 inh 1 and PAFAH1B3 FP inh 1.
C=CCCC(=O)Nc1nc(C)c(-c2csc(Nc3cc(OC)ccc3OC)n2)s1 was read as PAFAH1B2 FP inh 3, PP1 inh 0, PP5 primary 2, pPAFAH FP inh 34*, PAFAH2 inh -11 and PAFAH1B3 FP inh 12.
Screening O=C(c1ccc(OCCN2CCCCC2)cc1)c1c(-c2ccc(O)cc2)sc2cc(O)ccc12 returned PAFAH1B2 FP inh 2, PP1 inh 16*!, PP5 primary 3, pPAFAH FP inh 19, PAFAH2 inh -4 and PAFAH1B3 FP inh 6.
CC1CCCCC1NC(=O)COC(=O)C12CC3CC(CC(Cl)(C3)C1)C2 (configuration not stated) was read as PAFAH1B2 FP inh 35*, PP1 inh 3, PP5 primary 2, pPAFAH FP inh 7, PAFAH2 inh 62* and PAFAH1B3 FP inh 8.
Screening COc1ccc(S(=O)(=O)N2CCC3CC2c2cc(N4CCOCC4)ccc23)cc1 (configuration not stated) returned PAFAH1B2 FP inh 15, PAFAH2 inh -7 and PAFAH1B3 FP inh 5.
Screening Cc1ccc(S(=O)(=O)N2CCOCC2)cc1NC(=O)COC(=O)COc1ccccc1[N+](=O)[O-] returned PAFAH1B2 FP inh -1, pPAFAH FP inh 3, PAFAH2 inh 3 and PAFAH1B3 FP inh 3.
Screening CCOc1ccc(NC(=O)CCC(=O)NNC(=O)Nc2ccc(Cl)cc2)cc1 returned PP1 inh -4, PP5 primary 1 and pPAFAH FP inh 0.
COC(=O)c1ccc(CSc2nnc(NC(=O)C3CC(=O)N(c4ccc5c(c4)OCCO5)C3)s2)cc1 (configuration not stated) was read as PAFAH1B2 FP inh 4, PP1 inh 15*, PP5 primary 3, pPAFAH FP inh 2, PAFAH2 inh 0 and PAFAH1B3 FP inh -4.
O=S(=O)(c1ccc(Cl)cc1)N1CCC(n2cccc2)CC1 was read as PAFAH1B2 FP inh 29*, PP1 inh -2, PP5 primary -1, pPAFAH FP inh 4, PAFAH2 inh 1 and PAFAH1B3 FP inh 2.
O=C(N/N=C/c1ccc2cccc(OCc3ccccc3)c2n1)c1ccc(Br)cc1 was read as PAFAH1B2 FP inh -1, PP1 inh 17*, PP5 primary 1, pPAFAH FP inh -26, PAFAH2 inh -31 and PAFAH1B3 FP inh 4.
Cc1ccccc1C(=O)N1CCC(C(=O)Nc2ccc(S(=O)(=O)N3C(C)CCCC3C)cc2)CC1 (configuration not stated) was read as PAFAH1B2 FP inh 1, PAFAH2 inh 10 and PAFAH1B3 FP inh 5.
`O=C(O)c1cccc(Cn2c(Cl)c(/C=N/NC(=O)c3ccccc3Cl)sc2=O)c1` gave PAFAH1B2 FP inh 8, PP1 inh 1, PP5 primary 1, pPAFAH FP inh 4, PAFAH2 inh 7 and PAFAH1B3 FP inh 6.
For O=C(NCC(c1ccco1)N1CCCCC1)c1ccc(S(=O)(=O)Nc2ccccc2)cc1 (configuration not stated) the results were PAFAH1B2 FP inh 1, PP1 inh -6, PP5 primary 2, pPAFAH FP inh 30*, PAFAH2 inh 0 and PAFAH1B3 FP inh 2.
For CC(C)(C)C1CCC(CN2CCC(CN3C(=O)C(=O)NC[C@@H]3Cc3ccccc3)CC2)CC1 (some centres not stated) the results were PAFAH1B2 FP inh 4, PAFAH2 inh 2 and PAFAH1B3 FP inh 1.
For C[C@@H]1CN([C@H](C)CO)C(=O)c2cccc(NC(=O)Nc3ccc(F)cc3)c2O[C@H]1CN(C)C(=O)Nc1ccc(C(F)(F)F)cc1 the results were PAFAH1B2 FP inh 50*, pPAFAH FP inh -9, PAFAH2 inh 0 and PAFAH1B3 FP inh 6.
O=C(OCC(=O)N1CCC(c2ccccc2)=N1)c1ccc([N+](=O)[O-])s1 was read as PAFAH1B2 FP inh 15, PP1 inh -4, PP5 primary 1, pPAFAH FP inh 25*, PAFAH2 inh 21 and PAFAH1B3 FP inh 16.
`CCC(=O)c1ccc(SC(=O)N(C)C)cc1O` gave PAFAH1B2 FP inh 2, PP1 inh -4, PP5 primary 1, pPAFAH FP inh 2, PAFAH2 inh 14 and PAFAH1B3 FP inh 5.
`Cc1ccc(S(=O)(=O)N2CCCC(C(=O)NCCC3=CCCCC3)C2)cc1` (configuration not stated) gave PAFAH1B2 FP inh 15, PP1 inh -8, PP5 primary 2, pPAFAH FP inh 1, PAFAH2 inh -2 and PAFAH1B3 FP inh 4.
Screening COc1ccccc1/C=C/C=N/NC(=O)c1cc(-c2ccco2)[nH]n1 returned PP1 inh 9, PP5 primary 4 and pPAFAH FP inh 30*.

Compound activity as filed in PubChem.
